Reference: PubChem BioAssay AID1159580 (chemical genetic matrix, 2015)
Hit rate of the full screen: of about 5,500 compounds, about 2,000 (36%) were called active. Inconclusive results (about 18%) are left out. No stated cut-off is given here; in the data, active means normalized growth mostly below about 0.91 (no sharp cut-off); inconclusive means no clear call, values can overlap the other calls; inactive means mostly above about 0.92. The list shows a part of the results.

Assay: chemical genetic growth profiling, strain panel (AID 1159580);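 further: tested at 20 µM; growth read once vehicle control cultures reached saturation at 30 °C; 1 = growth at the plate median or of vehicle wells; lower values mean less growth of the strain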
Settings: growth OD

Measured: normalized growth

COc1cc2c(cc1OC)C(=O)OC2
inactive: S. cerevisiae deletion strains, locus YJR075W, strain HOC1, active compounds read low 1.01 | S. cerevisiae deletion strains, locus YKL009W, strain mrt4, active compounds read low 1.05 | S. cerevisiae deletion strains, locus YKL068W, active compounds read low 1 | S. cerevisiae deletion strains, locus YKL085W, strain MDH1 (second series), active compounds read low 1.01 | S. cerevisiae deletion strains, locus YKL085W, strain MDH1, active compounds read low 1.01 | S. cerevisiae deletion strains, locus YKL160W, strain elf1, active compounds read low 0.994 | S. cerevisiae deletion strains, locus YKL190W, strain CNB1, active compounds read low 1 | S. cerevisiae deletion strains, locus YKR001C, strain vps1, active compounds read low 1.01 | S. cerevisiae deletion strains, locus YKR026C, strain gcn3, active compounds read low 0.992 | S. cerevisiae deletion strains, locus YKR091W, strain srl3, active compounds read low 0.996 | S. cerevisiae deletion strains, locus YLL001W, strain dnm1, active compounds read low 0.996 | S. cerevisiae deletion strains, locus YLL026W, active compounds read low 0.991 | S. cerevisiae deletion strains, locus YLL041C, strain sdh2, active compounds read low 1 | S. cerevisiae deletion strains, locus YLR027C, strain aat2, active compounds read low 1 | S. cerevisiae deletion strains, locus YLR039C, strain RIC1, active compounds read low 1.02 | S. cerevisiae deletion strains, locus YLR058C, strain SHM2, active compounds read low 1.01 | S. cerevisiae deletion strains, locus YLR102C, strain apc9, active compounds read low 1 | S. cerevisiae deletion strains, locus YLR113W, strain HOG1, active compounds read low 0.971 | S. cerevisiae deletion strains, locus YLR221C, strain rsa3, active compounds read low 1.01 | S. cerevisiae deletion strains, locus YLR258W, strain gsy2, active compounds read low 0.992 | S. cerevisiae deletion strains, locus YLR262C, strain YPT6 (second series), active compounds read low 1.02 | S. cerevisiae deletion strains, locus YLR262C, strain YPT6, active compounds read low 1.02 | S. cerevisiae deletion strains, locus YLR268W, strain sec22, active compounds read low 0.979 | S. cerevisiae deletion strains, locus YLR320W, strain mms22, active compounds read low 0.995 | S. cerevisiae deletion strains, locus YLR330W, strain CHS5, active compounds read low 1.01 | S. cerevisiae deletion strains, locus YLR342W, strain FKS1 (second series), active compounds read low 1.07 | S. cerevisiae deletion strains, locus YLR342W, strain FKS1, active compounds read low 0.999 | S. cerevisiae deletion strains, locus YLR357W, strain rsc2, active compounds read low 0.96 | S. cerevisiae deletion strains, locus YLR370C, strain arc18, active compounds read low 0.997 | S. cerevisiae deletion strains, locus YLR371W, strain rom2, active compounds read low 1.01 | S. cerevisiae deletion strains, locus YLR384C, strain iki3, active compounds read low 0.988 | S. cerevisiae deletion strains, locus YLR418C, strain cdc73, active compounds read low 0.925 | S. cerevisiae deletion strains, locus YML016C, strain PPZ1, active compounds read low 1 | S. cerevisiae deletion strains, locus YML032C, strain rad52, active compounds read low 1.01 | S. cerevisiae deletion strains, locus YML120C, strain ndi1, active compounds read low 1.01 | S. cerevisiae deletion strains, locus YML124C, strain tub3, active compounds read low 0.994 | S. cerevisiae deletion strains, locus YMR058W, strain fet3, active compounds read low 0.999 | S. cerevisiae deletion strains, locus YMR078C, strain ctf18, active compounds read low 1 | S. cerevisiae deletion strains, locus YMR125W, strain sto1, active compounds read low 0.984 | S. cerevisiae deletion strains, locus YMR129W, active compounds read low 0.992 | S. cerevisiae deletion strains, locus YMR205C, strain PFK2, active compounds read low 1.01 | S. cerevisiae deletion strains, locus YMR223W, strain ubp8, active compounds read low 1.02 | S. cerevisiae deletion strains, locus YMR231W, strain pep5, active compounds read low 0.99 | S. cerevisiae deletion strains, locus YMR263W, strain SAP30, active compounds read low 0.994 | S. cerevisiae deletion strains, locus YMR307W, strain GAS1, active compounds read low 1.09 | S. cerevisiae deletion strains, locus YNL067W, strain RPL9B, active compounds read low 0.997 | S. cerevisiae deletion strains, locus YNL071W, strain lat1, active compounds read low 0.995 | S. cerevisiae deletion strains, locus YNL128W, strain TEP1, active compounds read low 0.99 | S. cerevisiae deletion strains, locus YNL153C, strain GIM3, active compounds read low 0.978 | S. cerevisiae deletion strains, locus YNL183C, strain NPR1, active compounds read low 0.987 | S. cerevisiae deletion strains, locus YNL209W, strain ssb2, active compounds read low 0.979 | S. cerevisiae deletion strains, locus YNL233W, strain BNI4, active compounds read low 0.992 | S. cerevisiae deletion strains, locus YNL248C, strain rpa49, active compounds read low 0.978 | S. cerevisiae deletion strains, locus YNL250W, strain rad50, active compounds read low 0.995 | S. cerevisiae deletion strains, locus YNL271C, strain bni1, active compounds read low 1 | S. cerevisiae deletion strains, locus YNL298W, strain CLA4, active compounds read low 1.02 | S. cerevisiae deletion strains, locus YNL307C, strain MCK1, active compounds read low 1.02 | S. cerevisiae deletion strains, locus YNL322C, strain KRE1 (second series), active compounds read low 0.996 | S. cerevisiae deletion strains, locus YNL322C, strain KRE1, active compounds read low 1.01 | S. cerevisiae deletion strains, locus YNR049C, strain mso1, active compounds read low 1 | S. cerevisiae deletion strains, locus YNR052C, strain pop2, active compounds read low 1.01 | S. cerevisiae deletion strains, locus YOL006C, strain TOP1, active compounds read low 0.996 | S. cerevisiae deletion strains, locus YOL012C, strain htz1 0.744 | S. cerevisiae deletion strains, locus YOL147C, strain pex11, active compounds read low 1 | S. cerevisiae deletion strains, locus YOR001W, strain rrp6, active compounds read low 0.993 | S. cerevisiae deletion strains, locus YOR061W, strain CKA2, active compounds read low 1 | S. cerevisiae deletion strains, locus YOR069W, strain VPS5, active compounds read low 1.01 | S. cerevisiae deletion strains, locus YOR070C, strain gyp1, active compounds read low 0.984 | S. cerevisiae deletion strains, locus YOR080W, strain dia2, active compounds read low 1.01 | S. cerevisiae deletion strains, locus YOR083W, strain WHI5, active compounds read low 0.996 | S. cerevisiae deletion strains, locus YOR106W, strain vam3, active compounds read low 0.99 | S. cerevisiae deletion strains, locus YOR136W, strain idh2, active compounds read low 1 | S. cerevisiae deletion strains, locus YOR144C, strain elg1, active compounds read low 1 | S. cerevisiae deletion strains, locus YOR184W, strain ser1, active compounds read low 1.04 | S. cerevisiae deletion strains, locus YOR231W, strain MKK1, active compounds read low 0.991 | S. cerevisiae deletion strains, locus YOR265W, strain rbl2, active compounds read low 1.01 | S. cerevisiae deletion strains, locus YOR270C, strain vph1, active compounds read low 0.971 | S. cerevisiae deletion strains, locus YOR290C, strain snf2, active compounds read low 1.01 | S. cerevisiae deletion strains, locus YOR316C, strain cot1, active compounds read low 1.01 | S. cerevisiae deletion strains, locus YPL051W, strain arl3, active compounds read low 0.994 | S. cerevisiae deletion strains, locus YPL055C, strain LGE1, active compounds read low 0.973 | S. cerevisiae deletion strains, locus YPL078C, strain atp4, active compounds read low 1.01 | S. cerevisiae deletion strains, locus YPL106C, strain sse1, active compounds read low 0.901 | S. cerevisiae deletion strains, locus YPL240C, strain hsp82, active compounds read low 0.988 | S. cerevisiae deletion strains, locus YPL241C, strain CIN2, active compounds read low 1 | S. cerevisiae deletion strains, locus YPL256C, strain CLN2, active compounds read low 1 | S. cerevisiae deletion strains, locus YPR119W, strain clb2, active compounds read low 0.995 | S. cerevisiae deletion strains, locus YPR141C, strain kar3, active compounds read low 1 | S. cerevisiae deletion strains, locus YPR163C, strain tif3, active compounds read low 0.989 | S. cerevisiae deletion strains, locus YPR167C, strain met16, active compounds read low 1 | S. cerevisiae deletion strains, strain wtn01, active compounds read low 1 | S. cerevisiae strains, strain wild type, active compounds read low 1.01
